This is an account of results in PubChem BioAssay (NCATS).

Inconclusive results are not listed. Activity calls are given as the source filed them. Calls come from the whole dose curve; as a rule, active = well fitted curve in the direction sought with a large enough effect; inconclusive = small, poorly fitted or top-dose-only effect, or another doubt; inactive = no such curve, though single readings can be large; an effect the other way counts as inactive or inconclusive.

A short description of experiment [1]: qHTS of pediatric cancer cell lines to identify multiple opportunities for drug repurposing: Primary screen for BT-37 cells (AID 1347094). Note: potency is the fitted concentration of half-maximal effect. The method in brief: (§1)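 Readout: CellTiter-Glo luminescence, 48 h treatment. Controls DMSO (neutral) and bortezomib 2.3 µM final (positive). Potency and efficacy taken from primary-screen concentration-response curves.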
For orientation: Quantitative high-throughput screening tests each substance at several concentrations.

A short description of experiment [2]: qHTS of pediatric cancer cell lines to identify multiple opportunities for drug repurposing: Primary screen for NB-EBc1 cells (AID 1347095). Note: potency is the fitted concentration of half-maximal effect. The method in brief:
as §1

Experiment [3] can be described thus: qHTS of pediatric cancer cell lines to identify multiple opportunities for drug repurposing: Primary screen for U-2 OS cells (AID 1347096). Note: nearly all actives have a fitted effect of over 50% in size. Note: potency is the fitted concentration of half-maximal effect. The method in brief:
(§2)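 Cells (500-1,000/well) rested 5 h, then received compounds for 48 h; metabolically active cells were measured by CellTiter-Glo luminescence. Final concentrations spanned up to 46 µM (MIPE, 11-point) or 0.59 nM-46 µM (NPC, 8-point) in primary screens, 11-point in follow-ups.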

A short description of experiment [4]: qHTS of pediatric cancer cell lines to identify multiple opportunities for drug repurposing: Primary screen for Saos-2 cells (AID 1347097). Note: nearly all actives have a fitted effect of over 40% in size. Note: potency is the fitted concentration of half-maximal effect. The method in brief: as §1
Experiment [5] in a line: qHTS of pediatric cancer cell lines to identify multiple opportunities for drug repurposing: Primary screen for SK-N-SH cells (AID 1347098). Note: nearly all actives have a fitted effect of over 65% in size. Note: potency is the fitted concentration of half-maximal effect. Summed up: as §2
Experiment [6] in a line: qHTS of pediatric cancer cell lines to identify multiple opportunities for drug repurposing: Primary screen for NB1643 cells (AID 1347099). Note: nearly all actives have a fitted effect of over 50% in size. Note: potency is the fitted concentration of half-maximal effect. The method in brief: as §1
The nature of experiment [7]: qHTS of pediatric cancer cell lines to identify multiple opportunities for drug repurposing: Primary screen for BT-12 cells (AID 1347101). Note: nearly all actives have a fitted effect of over 25% in size. Note: potency is the fitted concentration of half-maximal effect. Summed up:
as §2

Experiment [8] can be described thus: qHTS of pediatric cancer cell lines to identify multiple opportunities for drug repurposing: Primary screen for Rh18 cells (AID 1347102). Note: nearly all actives have a fitted effect of over 65% in size. Note: potency is the fitted concentration of half-maximal effect. The method in brief:
as §2

Experiment [9] can be described thus: qHTS of pediatric cancer cell lines to identify multiple opportunities for drug repurposing: Primary screen for OHS-50 cells (AID 1347103). Note: nearly all actives have a fitted effect of over 40% in size. Note: potency is the fitted concentration of half-maximal effect. Summed up: as §2
A short description of experiment [10]: qHTS of pediatric cancer cell lines to identify multiple opportunities for drug repurposing: Primary screen for RD cells (AID 1347104). Note: nearly all actives have a fitted effect of over 55% in size. Note: potency is the fitted concentration of half-maximal effect. The method in brief:
as §1

Experiment [11] can be described thus: qHTS of pediatric cancer cell lines to identify multiple opportunities for drug repurposing: Primary screen for MG 63 (6-TG R) cells (AID 1347105). Note: nearly all actives have a fitted effect of over 50% in size. Note: potency is the fitted concentration of half-maximal effect. Summed up: as §1
Experiment [12] in a line: qHTS of pediatric cancer cell lines to identify multiple opportunities for drug repurposing: Primary screen for control Hh wild type fibroblast cells (AID 1347106).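 Note: series mostly up to about 46 µM; a drop in luminescence marks cytotoxicity and a rise apparent proliferation; nearly all actives have a fitted effect of over 55% in size.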 The method in brief:
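Cells (500-1,000/well) in growth media were settled 5 h at 37 degrees C, then given compounds for 48 h. Viability was read as CellTiter-Glo luminescence. Primary runs used MIPE at 11 points (0.78 nM-46 µM) and NPC at 8 points (0.59 nM-46 µM); follow-ups used 11 points.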

The nature of experiment [13]: qHTS of pediatric cancer cell lines to identify multiple opportunities for drug repurposing: Primary screen for Rh30 cells (AID 1347107). Note: series mostly up to about 46 µM; nearly all actives have a fitted effect of over 75% in size. The method in brief: as §2
Experiment [14] can be described thus: qHTS of pediatric cancer cell lines to identify multiple opportunities for drug repurposing: Primary screen for Rh41 cells (AID 1347108). Note: nearly all actives have a fitted effect of over 70% in size. Note: potency is the fitted concentration of half-maximal effect. The method in brief:
as §1

Experiment [15] can be described thus: qHTS of pediatric cancer cell lines to identify multiple opportunities for drug repurposing: Primary screen for LAN-5 cells (AID 1347100). Note: potency is the fitted concentration of half-maximal effect. The method in brief:
as §2

Experiment [16] can be described thus: qHTS of pediatric cancer cell lines to identify multiple opportunities for drug repurposing: Confirmatory screen for NB1643 cells (AID 1347109). Note: potency is the fitted concentration of half-maximal effect; nearly all actives have a fitted effect of over 45% in size. Summed up: as §2
Experiment [17] is described as follows: qHTS of pediatric cancer cell lines to identify multiple opportunities for drug repurposing: Confirmatory screen for SK-N-MC cells (AID 1347111).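 Note: potency is the fitted concentration of half-maximal effect; cells exposed to compound for 48 h before the readout; nearly all actives have a fitted effect of over 70% in size.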 The method in brief: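 Seed 500-1,000 cells/well; rest 5 h at 37 degrees C. Pin-transfer compounds, 11-point titration. Incubate 48 h. Add CellTiter-Glo, 15 min RT, read luminescence.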
Experiment [18] in a line: qHTS of pediatric cancer cell lines to identify multiple opportunities for drug repurposing: Confirmatory screen for BT-12 cells (AID 1347112). Note: nearly all actives have a fitted effect of over 55% in size. The method in brief:
as §2

Experiment [19] in a line: qHTS of pediatric cancer cell lines to identify multiple opportunities for drug repurposing: Confirmatory screen for LAN-5 cells (AID 1347113). Note: potency is the fitted concentration of half-maximal effect; nearly all actives have a fitted effect of over 65% in size. Summed up: as §2

With `COc1ccccc1N1CCN(CCCNc2cc(=O)n(C)c(=O)n2C)CC1`, the Potency result in experiment [1], in [2], in [3], in experiment [4], in [5] and in [6] was “inactive” throughout. For the same molecule, the Potency result in experiment [7], in [8], in [9], in experiment [10], in experiment [11] and in experiment [12] was “inactive” in each case. Besides, the Potency result in experiment [13] and in [14] was “inactive” each time.
Consider `CC(=O)c1ccc(S(=O)(=O)NC(=O)NC2CCCCC2)cc1`, for which the Potency result in experiment [1], in experiment [2], in experiment [3], in experiment [4], in [5] and in [6] was “inactive” each time. The Potency result in [15], in [7], in experiment [8], in [9], in experiment [10] and in experiment [11] was “inactive” each time. The Potency result in [12] and in [13] was “inactive” in each case.
As to `NC[C@@H]1O[C@@H](O[C@H]2[C@@H](O)[C@H](O[C@@H]3[C@@H](O)[C@@H](N)C[C@H](N)[C@H]3O[C@H]3O[C@H](CN)[C@@H](O)[C@@H](O)[C@H]3N)O[C@H]2CO)[C@H](N)[C@@H](O)[C@@H]1O`, the Potency result in [1], in experiment [2], in [3], in [4], in [5] and in [6] was “inactive” in each case. The Potency result in [15], in experiment [7], in experiment [8], in experiment [9], in experiment [10] and in [11] was “inactive” throughout. Moreover, the Potency entry in experiment [12] and in [13] was “inactive” each time.
Regarding `COc1ccc(-c2cc(=O)c3c(O)cc(O)cc3o2)cc1O`, the Potency in experiment [1] was 21.7 µM (active); in experiment [2] it was 11.8 µM (active); in experiment [4] it was 18.7 µM (active); in [5], 24.1 µM (active); in [6], 4.69 µM (active); in experiment [15] it was 7.43 µM (active). For the same molecule, the Potency result in experiment [3], in experiment [12] and in experiment [13] was “inactive” each time.
As to `C[N+](C)(C)CC(=O)O`, the Potency entry in experiment [1], in experiment [2], in [3], in experiment [4], in experiment [6] and in experiment [15] was “inactive” in each case. For the same molecule, the Potency entry in [7], in experiment [8], in experiment [9], in [10], in [12] and in [13] was “inactive” each time. Besides, the Potency result in [14] was “inactive”.
In the case of `CC(C)(C)c1ccc(C(O)CCCN2CCC(C(O)(c3ccccc3)c3ccccc3)CC2)cc1` (stereo not given), the Potency result in [1], in experiment [2], in [3], in experiment [4], in [6] and in experiment [7] was “inactive” throughout. For the same molecule, the Potency entry in [8], in [9], in experiment [10], in [11], in experiment [12] and in [13] was “inactive” in each case. The Potency entry in [14] is “inactive”.
Regarding `CC1(C)CCC(CN2CCN(c3ccc(C(=O)NS(=O)(=O)c4ccc(NCC5CCOCC5)c([N+](=O)[O-])c4)c(Oc4cnc5[nH]ccc5c4)c3)CC2)=C(c2ccc(Cl)cc2)C1`, the Potency in experiment [1] was 27.3 µM (active); in experiment [2] it was 1.87 µM (active); in experiment [3] it was 18.7 µM (active); in experiment [4], 14.8 µM (active); in experiment [6] it was 0.0418 µM (active); in experiment [15], 1.05 µM (active). Besides, the Potency is 30.6 µM (active) in experiment [7]; 10.5 µM (active) in experiment [8]; 15.3 µM (active) in experiment [9]; 18.7 µM (active) in [10]; 11.8 µM (active) in experiment [11]; 18.7 µM (active) in experiment [14]. Also, the Potency in experiment [16] was 0.261 µM (active); in experiment [17] it was 18.5 µM (active); in [19], 5.85 µM (active). In addition, the Potency entry in [12] and in [18] was “inactive” each time.
`CC(C)C(=O)Oc1ccc(CO)cc1[C@H](CCN(C(C)C)C(C)C)c1ccccc1`: the Potency result in experiment [1], in experiment [2], in experiment [3], in [4], in experiment [5] and in experiment [7] was “inactive” in each case. The Potency result in experiment [8], in experiment [10], in experiment [11], in experiment [12] and in experiment [13] was “inactive” in each case.
